Three compounds from PubChem BioAssay (NCI) can be followed below.

What all share (experiment): NCI-60 one-dose screen, 48 h (100 = growth as untreated, 0 = no growth, -100 = all killed)
Common to all, as to settings: 10 µM unless noted

Test [1] deals with DU-145 prostate.
The subject of test [2] is K-562 leukemia.
In test [3] the test system is MALME-3M melanoma.
The subject of test [4] is MDA-MB-231 breast.
Test [5] relates to RXF 393 renal.
In test [6] the test system is SF-268 CNS.
For test [7], the system named is SF-295 CNS.
Test [8] deals with SF-539 CNS.
Test [9] deals with UACC-257 melanoma.
Test [10] concerns M14 melanoma.
For test [11], the system named is HCT-15 colon.
For test [12], the system named is HT29 colon.
Test [13] relates to SNB-75 CNS.
Test [14] concerns SNB-19 CNS.
Test [15] has as its system U251 CNS.
For test [16], the system named is PC-3 prostate.
Test [17] has as its system SK-MEL-5 melanoma.
The test system of test [18] is UACC-62 melanoma.
In test [19] the test system is LOX IMVI melanoma.
Test [20] deals with SK-MEL-28 melanoma.

Compounds without any hit were thinned out: in the full panel of roughly 83,000, 20% have a hit.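 Values shown are percent growth following 48 h exposure of cells in 96-well plates to a single concentration of compound; below 10 was considered active.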 A number with no mark means an inactive call. Calls of active or inactive are those of the source.

Turning to `O=C1C(Cl)=C(Nc2ccc3cn[nH]c3c2)C(=O)c2ccccc21`, the growth in test [1] was -100% (active); in test [2], -50% (active); in [3], -88.7% (active); in [4], -50.3% (active); in [5], -95.9% (active); in test [6], -98.7% (active). Further, the growth in test [7] was 5.88% (active); in test [8], 10.5%; in [9] it was 19.3%; in [10] it was -83.8% (active); in [11] it was -84.1% (active); in [12] it was -66.9% (active). In addition, the growth in test [13] is -84.5% (active); in test [14], 76.5%; in [15], -93.2% (active); in [16], -42% (active); in test [17], -99.5% (active); in test [18], -97.9% (active). Also, the growth in test [19] was -87.5% (active); in test [20] it was -97.7% (active).

For `Nc1cc(N)c(N=Nc2ccc(S(=O)(=O)O)cc2)cc1N=Nc1ccc(-c2ccc(N=Nc3ccc(O)c(C(=O)O)c3)cc2)cc1`, the growth is 111% in test [1]; 108% in test [2]; 93.2% in [3]; 100% in [4]; 124% in [5]; 104% in test [6]. Also, the growth was 103% in [7]; 100% in test [8]; 101% in test [9]; 99.8% in test [10]; 103% in [11]; 103% in test [12]. The growth in test [13] was 98.9%; in [14], 95.6%; in test [15] it was 101%; in test [16], 98.2%; in test [17], 101%; in test [18], 94.6%. For the same compound, the results for the growth in [19] and in test [20] were 100% and 106%, respectively.

With `O=c1cc(-c2ccccc2)oc2c(O)c(O)ccc12`, the growth is 68.4% in [1]; 63.9% in test [2]; 87.2% in [3]; 71% in test [4]; 72.9% in test [5]; 67.6% in test [6]. Moreover, the growth in [7] was 64.5%; in test [8] it was 53.1%; in test [9] it was 85.3%; in test [10], 58.8%; in test [11] it was 38%; in [12] it was 77.4%. Besides, the growth is 73.7% in [13]; 58% in [14]; 43.1% in [15]; 67.4% in [16]; 53.6% in [17]; 72.7% in test [18]. The growth was 53.9% in test [19] and 81% in [20].
